PubChem BioAssay (NCATS)
Inconclusive results are not listed. A call without a number means that no potency is given here. The source made the active and inactive calls. The call rests on the fitted dose curve; in most records, active means well fitted curve in the direction sought with a large enough effect; inconclusive means small, poorly fitted or top-dose-only effect, or another doubt; inactive means no such curve, though single readings can be large; an effect the other way counts as inactive or inconclusive.

target: Cytochrome P450 2D6 (Homo sapiens) (UniProt P10635); test: qHTS Assay for Inhibitors and Substrates of Cytochrome P450 2D6 (AID 891); settings: recombinant CYP2D6, luciferin-ME EGE luminescence; series mostly up to 57.1 µM; further: nearly all actives have a fitted effect of over 60% in size
Sequence (P10635 whole entry, looked up): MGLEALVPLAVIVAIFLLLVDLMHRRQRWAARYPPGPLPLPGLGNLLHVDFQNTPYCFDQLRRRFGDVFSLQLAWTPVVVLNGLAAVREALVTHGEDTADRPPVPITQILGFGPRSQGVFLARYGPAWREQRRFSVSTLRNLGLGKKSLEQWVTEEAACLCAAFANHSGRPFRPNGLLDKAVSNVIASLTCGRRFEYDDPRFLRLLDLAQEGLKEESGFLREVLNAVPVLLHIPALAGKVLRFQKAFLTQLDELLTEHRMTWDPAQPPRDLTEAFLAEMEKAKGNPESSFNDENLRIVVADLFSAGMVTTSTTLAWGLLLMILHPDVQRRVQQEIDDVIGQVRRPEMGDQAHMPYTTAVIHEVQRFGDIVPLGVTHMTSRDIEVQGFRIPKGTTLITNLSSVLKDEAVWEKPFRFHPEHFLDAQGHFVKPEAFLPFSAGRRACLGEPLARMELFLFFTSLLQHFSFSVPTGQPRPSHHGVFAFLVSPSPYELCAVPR
Summary of the method: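 Human CYP2D6 (5 nM) with 30 uM Luciferin-ME EGE (at Km) in 100 mM KPO4, compound preincubated 10 min, then NADPH regeneration system for 60 min at room temperature. Luciferin read by luminescence; normalized to 1.43 uM quinidine.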
Potency means the concentration at half of the fitted maximal effect.

| Compound | Potency |
| --- | --- |
| O=C(N/N=C\c1ccccc1O)c1ccccc1O | 7.94 µM (active) |
| O=C1C(=O)N(Cc2ccc(Cl)c(Cl)c2)c2ccccc21 | 3.98 µM (active) |
| CCCn1c(=O)[nH]c2nc(-c3ccc(S(=O)(=O)O)cc3)[nH]c2c1=O | 7.94 µM (active) |
| COCCNC(=O)COc1ccc(OCCNC[C@@H](O)COc2ccccc2)cc1 | 5.01 µM (active) |
| CS(=O)(=O)Nc1ccc([N+](=O)[O-])cc1OC1CCCCC1 | 0.0501 µM (active) |

target: Cytochrome P450 2C19 (Homo sapiens) (UniProt P33261); test: qHTS Assay for Inhibitors and Substrates of Cytochrome P450 2C19 (AID 899); settings: recombinant CYP2C19, luciferin-H EGE luminescence; series mostly up to 57.1 µM; further: nearly all actives have a fitted effect of over 60% in size
Sequence (P33261 whole entry, looked up): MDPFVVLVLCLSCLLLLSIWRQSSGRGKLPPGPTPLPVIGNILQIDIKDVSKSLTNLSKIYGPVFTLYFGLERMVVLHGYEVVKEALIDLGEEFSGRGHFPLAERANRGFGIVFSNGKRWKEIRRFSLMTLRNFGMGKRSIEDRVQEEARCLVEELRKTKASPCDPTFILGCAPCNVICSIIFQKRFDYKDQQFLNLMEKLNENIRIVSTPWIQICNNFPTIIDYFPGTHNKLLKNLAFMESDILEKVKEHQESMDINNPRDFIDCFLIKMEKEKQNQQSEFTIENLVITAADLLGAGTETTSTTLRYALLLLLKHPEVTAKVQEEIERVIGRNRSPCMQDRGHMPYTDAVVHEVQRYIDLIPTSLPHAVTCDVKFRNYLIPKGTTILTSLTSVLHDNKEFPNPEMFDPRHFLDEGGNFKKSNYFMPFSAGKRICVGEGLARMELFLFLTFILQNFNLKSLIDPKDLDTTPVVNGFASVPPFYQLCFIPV
Summary of the method: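 Human CYP2C19 (5nM) with Luciferin-H EGE at 10uM (its KM) in 50mM KPO4 was preincubated with compound for 10 min at 37C. NADPH regeneration started a 60 min 37C reaction. Luciferin was read by luminescence, normalized to 57uM ketoconazole.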

| Compound | Potency |
| --- | --- |
| O=C(N/N=C\c1ccccc1O)c1ccccc1O | inactive |
| Cc1cc(Cn2cnc3c2C[C@@H](C(=O)O)N(C(=O)C(c2ccccc2)c2ccccc2)C3)ccc1N(C)C | 1.58 µM (active) |
| CSc1nc(NC2CCCC2)c([N+](=O)[O-])c(NC2CCCC2)n1 | 5.01 µM (active) |
| CCCCCCCCCCCCC(=O)N1CCCC[C@H]1CNC(=O)[C@@H](N)CCCCN | 7.94 µM (active) |
| CS(=O)(=O)Nc1ccc([N+](=O)[O-])cc1OC1CCCCC1 | 0.0794 µM (active) |
| NCCCCNS(=O)(=O)c1ccc2c(Cl)cccc2c1 | 0.0025 µM (active) |

target: Ubiquitin carboxyl-terminal hydrolase 1 (Homo sapiens) (UniProt O94782); test: Inhibitors of USP1/UAF1: Pilot qHTS (AID 504865); settings: purified USP1/UAF1, Ub-rhodamine cleavage fluorescence; series mostly up to 114 µM; further: nearly all actives have a fitted effect of over 35% in size
Sequence (O94782 whole entry, looked up): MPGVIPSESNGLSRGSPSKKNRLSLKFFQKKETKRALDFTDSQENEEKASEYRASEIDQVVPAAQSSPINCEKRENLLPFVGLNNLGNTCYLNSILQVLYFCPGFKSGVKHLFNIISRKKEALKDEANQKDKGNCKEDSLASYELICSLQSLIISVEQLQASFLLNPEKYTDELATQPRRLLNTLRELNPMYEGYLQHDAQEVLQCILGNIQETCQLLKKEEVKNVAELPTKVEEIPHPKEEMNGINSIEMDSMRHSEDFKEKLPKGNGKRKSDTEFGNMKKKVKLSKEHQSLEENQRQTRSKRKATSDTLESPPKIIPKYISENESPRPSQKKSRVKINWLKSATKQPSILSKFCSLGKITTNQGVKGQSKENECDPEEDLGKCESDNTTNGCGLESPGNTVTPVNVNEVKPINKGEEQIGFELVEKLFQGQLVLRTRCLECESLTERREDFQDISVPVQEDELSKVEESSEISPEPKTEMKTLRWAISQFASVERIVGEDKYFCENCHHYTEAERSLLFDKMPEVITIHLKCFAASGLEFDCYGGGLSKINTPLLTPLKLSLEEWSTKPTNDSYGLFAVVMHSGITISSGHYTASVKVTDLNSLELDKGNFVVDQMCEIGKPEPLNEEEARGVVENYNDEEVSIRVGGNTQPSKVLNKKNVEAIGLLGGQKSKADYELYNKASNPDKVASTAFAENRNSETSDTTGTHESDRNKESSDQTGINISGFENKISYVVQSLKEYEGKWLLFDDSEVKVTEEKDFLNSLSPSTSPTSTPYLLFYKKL
Summary of the method: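 1nM USP1/UAF1 + cpd, 15 min RT; start w/ Ub-Rho 150nM final; kinetic FL 480/540 nm, 6 reads q60 s. Buffer 50mM HEPES pH 7.8, 0.5mM EDTA, 1mM TCEP, 0.01% Tween-20, 0.1 mg/ml BSA.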

| Compound | Potency |
| --- | --- |
| O=C(N/N=C\c1ccccc1O)c1ccccc1O | inactive |
| COc1ccccc1N1CCN(C[C@@H](C(=O)NC(C)(C)C)c2ccccc2)CC1 | inactive |
| OC[C@@H](O)COc1cccc2ccccc12 | inactive |
| O=C(c1ccc2c(c1)OCO2)N1CCCCC1 | inactive |
| CC(C)(C)Cn1nc(-c2ccc(Cl)cc2)c2c(N)ncnc21 | inactive |
| Fc1ccc([C@H]2CCNC[C@H]2COc2ccc3c(c2)OCO3)cc1 | inactive |
| CCCn1c(=O)c2[nH]c(-c3ccccc3)nc2n(CCC)c1=O | inactive |
| C[C@H](O)CO[C@H]1[C@H]2O[C@H]3[C@H](O)[C@@H](O)[C@@H](O[C@H]4[C@H](O)[C@@H](O)[C@@H](O[C@H]5[C@H](O)[C@@H](O)[C@@H](O[C@H]6[C@H](O)[C@@H](OC[C@H](C)O)[C@@H](O[C@H]7[C@H](O)[C@@H](OC[C@H](C)O)[C@@H](O[C@H]8[C@H](O)[C@@H](O)[C@@H](O[C@@H]([C@@H]1O)[C@@H](CO)O2)O[C@@H]8CO)O[C@@H]7CO)O[C@@H]6CO)O[C@@H]5CO)O[C@@H]4CO)O[C@@H]3CO | inactive |
| C[C@@H]1c2ccccc2CN1CC1=NCCN1 | 50.1 µM (active) |
| Cc1cc(Cn2cnc3c2C[C@@H](C(=O)O)N(C(=O)C(c2ccccc2)c2ccccc2)C3)ccc1N(C)C | inactive |
| CCCn1c(=O)[nH]c2nc(-c3ccc(S(=O)(=O)O)cc3)[nH]c2c1=O | inactive |
| COCCNC(=O)COc1ccc(OCCNC[C@@H](O)COc2ccccc2)cc1 | inactive |
| CCOC(OCC)P(=O)(O)CCCNCc1ccc(Cl)c(Cl)c1 | inactive |
| C[C@@H]1Nc2ccc(Cl)cc2S(=O)(=O)N1 | inactive |
| NCCCNCCCCN(CCCN)/[N+]([O-])=N/O | inactive |
| CCCCCCCC(=O)O[C@H](CC(=O)O)C[N+](C)(C)C | inactive |
| COC(=O)/C=C\c1cc(O)ccc1O | inactive |
| CCCCCCCCCCCCC(=O)N1CCCC[C@H]1CNC(=O)[C@@H](N)CCCCN | 50.1 µM (active) |
| CC[C@]1(O)C[C@@H]2CN(CCc3c([nH]c4ccccc34)[C@](C(=O)OC)(c3cc4c(cc3OC)N(C=O)[C@H]3[C@@](O)(C(=O)OC)[C@H](C(=O)OC)[C@@]5(CC)C=CCN6CC[C@]43[C@H]65)C2)C1 | inactive |
| CC(=O)OCCNC(=O)c1cccnc1 | inactive |
| c1ccc2cc(C3=NCCN3)ncc2c1 | inactive |
| CC#CCOC(=O)C1=CCCN(C)C1 | inactive |
| NCCCCNS(=O)(=O)c1ccc2c(Cl)cccc2c1 | inactive |
| C[C@](O)(C(=O)Nc1ccc(S(=O)(=O)c2ccccc2)cc1)C(F)(F)F | inactive |
| CCCCC#Cc1nc(NC)c2ncn([C@@H]3O[C@@H](CO)[C@H](O)[C@H]3O)c2n1 | inactive |
| O=C(O)CC/C=C\C[C@@H]1CO[C@H](c2ccccc2Cl)O[C@@H]1c1ccccc1O | inactive |
| O=c1nc2ccccc2c2n1C[C@H](CN1CCN(c3ccccc3)CC1)N2 | inactive |

target: DNA dC->dU-editing enzyme APOBEC-3G (Homo sapiens) (UniProt Q9HC16); test: qHTS for inhibitors of Vif-A3G interactions: Validation (AID 588379); settings: Vif-A3G protein interaction assay; series mostly up to 46.1 µM
Sequence (Q9HC16 whole entry, looked up): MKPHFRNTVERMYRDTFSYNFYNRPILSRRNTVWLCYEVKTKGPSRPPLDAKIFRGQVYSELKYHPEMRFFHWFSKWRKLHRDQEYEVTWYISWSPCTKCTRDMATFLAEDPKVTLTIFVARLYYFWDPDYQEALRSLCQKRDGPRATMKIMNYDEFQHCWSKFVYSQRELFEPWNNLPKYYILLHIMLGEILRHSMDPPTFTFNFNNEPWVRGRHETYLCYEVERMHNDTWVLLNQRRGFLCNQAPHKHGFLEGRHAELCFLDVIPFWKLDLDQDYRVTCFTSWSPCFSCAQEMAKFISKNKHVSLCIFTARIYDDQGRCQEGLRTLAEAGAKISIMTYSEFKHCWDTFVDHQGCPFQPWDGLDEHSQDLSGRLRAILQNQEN
Summary of the method: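 HeLa cells stably expressing Vif and A3G-eYFP, 700 cells/well, incubated overnight at 37 deg C, then exposed to compound overnight at 37 deg C. Inhibition of Vif-mediated degradation read as increased yellow fluorescence (Ex 488/Em 500-530) by laser-scanning cytometry.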

| Compound | Potency |
| --- | --- |
| COc1ccccc1N1CCN(C[C@@H](C(=O)NC(C)(C)C)c2ccccc2)CC1 | inactive |
| OC[C@@H](O)COc1cccc2ccccc12 | inactive |
| O=C(c1ccc2c(c1)OCO2)N1CCCCC1 | inactive |
| CC(C)(C)Cn1nc(-c2ccc(Cl)cc2)c2c(N)ncnc21 | inactive |
| Fc1ccc([C@H]2CCNC[C@H]2COc2ccc3c(c2)OCO3)cc1 | inactive |
| CCCn1c(=O)c2[nH]c(-c3ccccc3)nc2n(CCC)c1=O | inactive |
| C[C@H](O)CO[C@H]1[C@H]2O[C@H]3[C@H](O)[C@@H](O)[C@@H](O[C@H]4[C@H](O)[C@@H](O)[C@@H](O[C@H]5[C@H](O)[C@@H](O)[C@@H](O[C@H]6[C@H](O)[C@@H](OC[C@H](C)O)[C@@H](O[C@H]7[C@H](O)[C@@H](OC[C@H](C)O)[C@@H](O[C@H]8[C@H](O)[C@@H](O)[C@@H](O[C@@H]([C@@H]1O)[C@@H](CO)O2)O[C@@H]8CO)O[C@@H]7CO)O[C@@H]6CO)O[C@@H]5CO)O[C@@H]4CO)O[C@@H]3CO | inactive |
| C#CCCCCCCCCCCCCCCCC(=O)O | inactive |
| C[C@@H]1c2ccccc2CN1CC1=NCCN1 | inactive |
| Cc1cc(Cn2cnc3c2C[C@@H](C(=O)O)N(C(=O)C(c2ccccc2)c2ccccc2)C3)ccc1N(C)C | inactive |
| COc1cc(OC)c(C(=O)CCCCN2CCC3(CC2)NC(=O)NC3=O)cc1NS(=O)(=O)c1ccc(C(F)(F)F)cc1 | inactive |
| O=C1C(=O)N(Cc2ccc(Cl)c(Cl)c2)c2ccccc21 | inactive |
| CCCn1c(=O)[nH]c2nc(-c3ccc(S(=O)(=O)O)cc3)[nH]c2c1=O | inactive |
| COCCNC(=O)COc1ccc(OCCNC[C@@H](O)COc2ccccc2)cc1 | inactive |
| CCOC(OCC)P(=O)(O)CCCNCc1ccc(Cl)c(Cl)c1 | inactive |
| CCCCC(=O)NCCc1c(Cc2ccccc2)[nH]c2ccccc12 | inactive |
| C[C@@H]1Nc2ccc(Cl)cc2S(=O)(=O)N1 | inactive |
| CSc1nc(NC2CCCC2)c([N+](=O)[O-])c(NC2CCCC2)n1 | inactive |
| NCCCNCCCCN(CCCN)/[N+]([O-])=N/O | inactive |

| Compound | Potency |
| --- | --- |
| CCCCCCCC(=O)O[C@H](CC(=O)O)C[N+](C)(C)C | inactive |
| COC(=O)/C=C\c1cc(O)ccc1O | 18.8 µM (active) |
| CCCCCCCCCCCCC(=O)N1CCCC[C@H]1CNC(=O)[C@@H](N)CCCCN | inactive |
| CCOC(=O)C1=C(C)NC(c2ccccc2)=C(C(=O)OCc2ccc([N+](=O)[O-])cc2)[C@@H]1C#Cc1ccccc1 | inactive |
| CC[C@]1(O)C[C@@H]2CN(CCc3c([nH]c4ccccc34)[C@](C(=O)OC)(c3cc4c(cc3OC)N(C=O)[C@H]3[C@@](O)(C(=O)OC)[C@H](C(=O)OC)[C@@]5(CC)C=CCN6CC[C@]43[C@H]65)C2)C1 | inactive |
| CC(=O)[C@H](CC(C)C)NC(=O)[C@@H](CC(C)C)NC(=O)[C@H](CC(C)C)NC(=O)OCc1ccccc1 | 0.335 µM (active) |
| NS(=O)(=O)c1cccc2c1c([N+](=O)[O-])cc1[nH]c(=O)c(=O)[nH]c12 | inactive |
| CC(=O)OCCNC(=O)c1cccnc1 | inactive |
| c1ccc2cc(C3=NCCN3)ncc2c1 | inactive |
| CS(=O)(=O)Nc1ccc([N+](=O)[O-])cc1OC1CCCCC1 | inactive |
| COc1cccc(C=NC=Nc2cccc(OC)c2)c1 | inactive |
| CC#CCOC(=O)C1=CCCN(C)C1 | inactive |
| NCCCCNS(=O)(=O)c1ccc2c(Cl)cccc2c1 | inactive |
| C[C@](O)(C(=O)Nc1ccc(S(=O)(=O)c2ccccc2)cc1)C(F)(F)F | inactive |
| CCCCC#Cc1nc(NC)c2ncn([C@@H]3O[C@@H](CO)[C@H](O)[C@H]3O)c2n1 | inactive |
| O=C(O)CC/C=C\C[C@@H]1CO[C@H](c2ccccc2Cl)O[C@@H]1c1ccccc1O | inactive |
| Cc1ccc(-c2nn(CC(C)(C)C)c3ncnc(N)c23)cc1 | inactive |
| Cc1noc(NS(=O)(=O)c2cccc3c(N(C)C)cccc23)c1C | inactive |
| O=c1nc2ccccc2c2n1C[C@H](CN1CCN(c3ccccc3)CC1)N2 | inactive |
